Hits are enriched below; roughly 21% of the tested compounds scored in any of these assays.
CHX counter = affects cycloheximide protein synthesis inhibition readout, counter-screen; cell reporter, cycloheximide protein synthesis inhibition counterscreen; max response, %; 300,000 tested, 12% active; in the data active means max response mostly above about 13%, no sharp cut-off; inactive means mostly below about 14%; further: read at 38.3 µM for the half of the compounds with a filed dose; 0% is about no effect
Pf growth 96h = P. falciparum growth inhibition at 96 hours. Potency, µM (doses to about 28.7 µM), for inactives: at the top dose activity change, negative = inhibition, actives largely listed as inhibitors. AID 504834. 320,000 tested, 6.9% active. P. falciparum luciferase reporter growth, 96 h; further: potency means the concentration at half of the fitted maximal effect; on the % scale 0 is the no-effect control and ±100 the full control effect
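Luminescence readout: decreased luciferase signal marks inhibited growth of reporter-expressing P. falciparum in infected red cells (2% hematocrit, 0.05% parasitemia final), exposed to compound two generations (96 h, 37 C, 5% CO2).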
Shiga toxin inh = blocks Shiga toxin action in Vero cells. inhibition, % at 38.7 µM. Vero cells, Shiga toxin protein synthesis inhibition reporter. 290,000 tested, 9.2% active; in the data active means inhibition mostly above about 28%, no sharp cut-off; inactive means mostly below about 43%; further: 0% is about no effect
Pf growth 48h = P. falciparum growth inhibition at 48 hours (one generation); 310,000 tested, 5.9% active; Potency, µM (doses to about 28.7 µM), inactives show at the top dose activity change, negative = inhibition, usual class: inhibitors; P. falciparum luciferase growth in erythrocytes, 48 h; further: potency means the concentration at half of the fitted maximal effect; on the % scale 0 is the no-effect control and ±100 the full control effect
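First compound was added to culture medium, then infected red cells at 0.1% parasitemia and 2% hematocrit (final). After incubation at 37 C under 5% CO2, luciferase detection reagent was dispensed and light output recorded.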
Starred values were filed as active, the others as inactive; [ ] = another dose, or the depositor's remark. Unless noted, the call rests on the fitted dose curve; in most records, active means well fitted inhibition curve with a large enough effect; inconclusive means small, poorly fitted or top-dose-only effect, or another doubt; inactive means no such curve, though single readings can be large or run the other way.

Results for COc1ccc(NC(=O)CSc2ccccc2)c([N+](=O)[O-])c1 ?
CHX counter: 60*; Pf growth 96h: -77%; Shiga toxin inh: 99*; Pf growth 48h: 110%

Results for O=C(NCCc1ccccn1)C(F)(F)C(F)(F)C(F)(F)C(F)(F)C(F)(F)C(F)F ?
CHX counter: 14*; Pf growth 96h: inconclusive; Shiga toxin inh: -5; Pf growth 48h: -6%

Results for COc1ccc(-c2c(NC(=O)c3ccco3)oc3c(C)cccc3c2=O)cc1 ?
CHX counter: 9; Pf growth 96h: -15%; Shiga toxin inh: -3; Pf growth 48h: -17%

Results for O=C(NCCc1cnc[nH]1)c1ccc(-c2ccccc2)cc1 ?
CHX counter: 30*; Pf growth 96h: 36%; Shiga toxin inh: 55*; Pf growth 48h: 30%

What do the screens show for `Brc1ccc(Nc2nc(-c3cccnc3)cs2)cc1`?
CHX counter: 54*; Pf growth 96h: 10%; Shiga toxin inh: 121*; Pf growth 48h: 6%

How did COc1cccc(O)c1CN1CCC(C(=O)Nc2ccc(Oc3cccnc3)cc2)CC1 do in these assays?
CHX counter: -5; Pf growth 96h: 11%; Shiga toxin inh: -15; Pf growth 48h: inconclusive

How did Cc1ccc(CN2CCN(C)CC2)c(C)c1 do in these assays?
CHX counter: -5; Pf growth 96h: 2.9µM*; Shiga toxin inh: -3; Pf growth 48h: 16%

Results for Cc1cc(C)nc(NC(=O)CSc2nc3ccccc3o2)n1 ?
CHX counter: 51*; Pf growth 96h: 253%; Shiga toxin inh: 58*

How did Cc1ccc(C2=NS(=O)(=O)N(C)C(C(=O)N3CCOCC3)=C2)cc1 do in these assays?
CHX counter: -2; Pf growth 96h: inconclusive; Shiga toxin inh: 15; Pf growth 48h: 0%

How did CCn1ccnc1CN1CCCCC1C(=O)Nc1ccc(Oc2cccnc2)cc1 (stereo not drawn) do in these assays?
CHX counter: 10; Pf growth 96h: 19%; Shiga toxin inh: -8; Pf growth 48h: inconclusive

Results for COc1cc(/C=N/NS(=O)(=O)c2ccc(C)cc2)ccc1OCc1cccc(C(=O)O)c1 ?
CHX counter: 54*; Pf growth 96h: inconclusive; Shiga toxin inh: 183*; Pf growth 48h: 122%

What do the screens show for `O=C(Nc1ccc(N2CCOCC2)nc1)c1ccc(F)cc1`?
CHX counter: 41*; Pf growth 96h: 40%; Shiga toxin inh: 48*; Pf growth 48h: 55%

How did COc1ccc(COC(=O)c2cccc(S(=O)(=O)N3CCCC3)c2)cc1F do in these assays?
CHX counter: -2; Pf growth 96h: 12µM*; Shiga toxin inh: -6; Pf growth 48h: inconclusive

Results for COc1ccccc1NC(=S)N1CCN(c2nc(-c3ccccc3)cs2)CC1 ?
CHX counter: 6; Pf growth 96h: -8%; Shiga toxin inh: 12; Pf growth 48h: -4%

Results for CC(C)(C)c1ccc(C(=O)Nc2ccc(C(=O)N3CCCC3)cc2)cc1 ?
CHX counter: 4; Pf growth 96h: -20%; Shiga toxin inh: 19; Pf growth 48h: inconclusive

Results for Nc1nc(-c2ccc3c(c2)CCCC3)c(CC(=O)O)s1 ?
CHX counter: 5; Pf growth 96h: -5%; Shiga toxin inh: 7; Pf growth 48h: 25%

How did CCOc1ccc(C(=O)NC(=S)NCc2cccnc2)cc1 do in these assays?
CHX counter: 12; Pf growth 96h: 10µM*; Shiga toxin inh: 17; Pf growth 48h: 30%

Results for Cc1nn2c(N3CCCC3)c3c(nc2c1-c1ccccc1)CCC3 ?
CHX counter: 10; Pf growth 96h: inconclusive; Shiga toxin inh: 14; Pf growth 48h: inconclusive

Results for CCc1ccc2[nH]c(=O)c(C3C(C#N)=C(N)Oc4c3ccc3cccnc43)cc2c1 (stereo not drawn) ?
CHX counter: -3; Pf growth 96h: inconclusive; Shiga toxin inh: -4; Pf growth 48h: inconclusive

What do the screens show for `Cn1c(C(=O)NCCN2CCOCC2)cc2sccc21`?
CHX counter: 36; Pf growth 96h: -20%; Shiga toxin inh: 72; Pf growth 48h: 20%

What do the screens show for `O=C1C2C3C=CC(C3)C2C(=O)N1CCN1CCN(S(=O)(=O)/C=C/c2ccccc2)CC1` (stereo not drawn)?
CHX counter: -4; Pf growth 96h: 5.9µM*; Shiga toxin inh: 24; Pf growth 48h: -3%

How did COC(=O)Cc1csc(Nc2ccc(Cl)cc2)n1 do in these assays?
CHX counter: 22*; Pf growth 96h: 40%; Shiga toxin inh: 36; Pf growth 48h: 67%

How did Cn1c(=O)c2sccc2n2c(CCCC(=O)NC3CCN(Cc4ccccc4)CC3)nnc12 do in these assays?
CHX counter: -3; Pf growth 96h: inconclusive; Shiga toxin inh: -5; Pf growth 48h: 11%

Assay outcomes (PubChem)
